Read-out in experiment [1]: Cytochrome P450 (CYP24A1_1), CYP24A1 (gene 1591)
As to the kind of experiment: LTEA_HepaRG_CYP24A1_1: Life Technologies and Expression Analysis (LTEA) Assay for Cytochrome P450 (CYP24A1_1) using HepaRG (AID 2283671; active = hit-call score of the fitted dose curve at least 0.9, where 1 is the maximum; inactive = score below 0.9). As to conditions: mRNA level, 48 h; actives raise or lower the signal. The procedure, abridged:
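Readout is CYP24A1 transcript level by qRT-PCR, normalized to three housekeeping genes, with gain or loss of signal fitted against 0.5% DMSO. Human HepaRG cells received compound for 48 h at up to 100 uM.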

A short description of experiment [2]: CCTE_Padilla_ZF_144hpf_TERATOSCORE: (Legacy) CCTE's 144 Hour Post-fertilization zebrafish Assay Teratoscore, Padilla Lab (AID 2283679; active = hit-call score of the fitted dose curve at least 0.9, where 1 is the maximum; inactive = score below 0.9;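 as to AC50: zebrafish embryos with chorions exposed by immersion from 6-8 hpf to 5 dpf with daily renewal; teratogenicity score from eye scoring of death hatching and malformations at 144 hpf; higher score means more developmental defects relative to DMSO baseline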). The procedure, abridged: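 Larvae scored by eye at 144 hpf for death, hatching and malformations after a day in clean Hanks'. Before that, daily-renewed exposure at 80 uM (0.4% DMSO, 26C) from roughly 6-8 hpf through 5 dpf, 4 embryos per chemical.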

Experiment [3] is described as follows: Tanguay_ZF_120hpf_ActivityScore_legacy: (Legacy) Oregon State University Tanguay Lab 120 Hour Post-fertilization zebrafish Assay Score for Activity (AID 2283742).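 As to AC50: dechorionated Tropical 5D wild-type zebrafish embryos held singly per well.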 The procedure, abridged:
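Dechorionated 5D embryos, one per well, static exposure 6–120 hpf, 28C, sealed and dark; final DMSO 0.64% (vol/vol). Brightfield binary scoring of mortality plus 18 endpoints; gain-of-signal fit versus DMSO baseline.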

Experiment [4] concerns the target Luciferin 4-monooxygenase (Photinus pyralis) (UniProt P08659). Kind of experiment: CCTE_Simmons_QuantiLum_inhib_2: CCTE's Firefly Luciferase Inhibition Assay, Simmons Lab (AID 2283767).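 As to AC50: potency for inhibitors that lower luciferase luminescence relative to DMSO.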 The procedure, abridged: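 First, 5 ng purified luciferase in phosphate buffer with BSA is dispensed per well. Next, test chemicals (5 nM to 87.5 uM final, 0.5% DMSO) are added and incubated 30 min at 37C in darkness. Finally, luciferin reagent is injected and luminescence read kinetically.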

A short description of experiment [5]: CEETOX_H295R_MTT_cell_viability: Viability Assessment in the CeeTox HT-H295R MTT Assay (AID 2283718; active = hit-call score of the fitted dose curve at least 0.9, where 1 is the maximum; inactive = score below 0.9;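 as to AC50: curve fitted both ways so AC50 may mark viability loss or gain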). The essentials:
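Human H295R adrenal cells, prestimulated 48 h with 10 uM forskolin, were exposed 48 h to chemicals in 0.1% DMSO. Viability was measured in the same wells by MTT (0.5 mg/ml, 4 h, 37 C), absorbance 570/650 nm, as percent of controls.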

A short description of experiment [6]: ACEA_AR_agonist_AUC_viability: ACEA Biosciences xCELLigence Real-Time Cell Analysis on Androgen Receptor Agonism for Viability (AID 2283775).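 As to AC50: viability read 80 hours after compound addition.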 The essentials:
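22Rv1 cells; impedance growth kinetics; 8-pt 1:4 dilutions from 100 uM top final, ≤0.5% DMSO; n = 2; 80 h read; AUC viability, loss-of-signal vs DMSO.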

The nature of experiment [7]: STM_H9_CystineISnorm_perc: Stemina devTOX quickPredict H9 human embryonic stem cell (hESC)-based Assay for Cystine (CYSS) Metabolite Biomarker, Normalized (AID 2283713; active = hit-call score of the fitted dose curve at least 0.9, where 1 is the maximum; inactive = score below 0.9). The essentials: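 Cells are held undifferentiated and treated for 72h, receiving fresh medium with compound every 24h. Cystine secreted during the final day is quantified by UPLC-HRMS against a labeled spike-in, then expressed relative to the DMSO vehicle median.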

Experiment [8] is described as follows: STM_H9_OrnCyssISnorm_ratio: Stemina devTOX quickPredict H9 human embryonic stem cell (hESC)-based Assay for Ornithine (ORN):Cystine (CYSS) Ratio (AID 2283714). The essentials:
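UPLC-HRMS of spent media: ORN/CYSS ratio of internal-standard-normalized percentages, DMSO (0.1%) baseline. Pluripotent H9 hESCs, 72h exposure, daily re-dosing with fresh media; last 24h media collected.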

Experiment [9] relates to zebrafish Androgen Receptor (AR), gene 100005148. Kind of experiment: ATG_zfAR_XSP1: Attagene TRANS-FACTORIAL Multi-Species (XSP1) HepG2 Assay for zebrafish Androgen Receptor (AR) (AID 2283771). The essentials: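 Gain-of-signal versus DMSO was measured as reporter transcripts quantified by RT-PCR, fluorescent labelling and capillary electrophoresis after 24 h chemical exposure. The cells were HepG2 expressing a chimeric zebrafish AR-GAL4, co-stimulated with 3 nM 6-alpha-fluorotestosterone.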

Experiment [10] has as its target zebrafish Estrogen Receptor (ESR1), esr1 (gene 259252) (UniProt P57717). Kind of experiment: ATG_zfER1_XSP1: Attagene TRANS-FACTORIAL Multi-Species (XSP1) HepG2 Assay for zebrafish Estrogen Receptor (ESR1) (AID 2283772). The procedure, abridged:
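Trans-activation readout: transfected zebrafish ER-Gal4 drives a UAS reporter in human HepG2 liver cells. After 24 h compound exposure (medium containing 3 nM 6-alpha-fluorotestosterone), induced reporter transcripts were quantified by RT-PCR with capillary electrophoresis, relative to DMSO.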

The subject of experiment [11] is zebrafish Estrogen Receptor (ESR2B), gene 317733. As to the kind of experiment: ATG_zfER2b_XSP1: Attagene TRANS-FACTORIAL Multi-Species (XSP1) HepG2 Assay for zebrafish Estrogen Receptor (ESR2B) (AID 2283773). The procedure, abridged:
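Multiplexed TRANS format in transfected HepG2 liver cells, chimeric NR-Gal4 from zebrafish ESR2B. 24 h dosing; medium contains 3 nM 6-alpha-fluorotestosterone. mRNA induction by RT-PCR/CE, positive direction vs DMSO.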

Experiment [12] relates to frog Estrogen Receptor (ESR2), gene 100174814. Kind of experiment: ATG_frER2_XSP1: Attagene TRANS-FACTORIAL Multi-Species (XSP1) HepG2 Assay for frog Estrogen Receptor (ESR2) (AID 2283774). The essentials: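 HepG2, transient MRTU transfection (GAL4-UAS reporters, exogenous NR-Gal4 chimeras); 24 h compound exposure; 3 nM 6α-fluorotestosterone co-added; total RNA → RT-PCR → 6-FAM primer extension → HpaI → CE. Positive direction vs DMSO.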

For experiment [13], the system named is Thyroperoxidase (TPO), gene 445522. As to the kind of experiment: CCTE_Simmons_GUA_TPO: CCTE's Guaiacol Assay for Thyroperoxidase (TPO) Inhibition, Simmons Lab (AID 2283750). The essentials: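 Porcine thyroid microsomes (25 ug) in 200mM potassium phosphate, preincubated 30 s at 37C with compound (8 concentrations, 5 nM–87.5 uM) and 35mM guaiacol; 1mM H2O2 starts reaction. Absorbance change at 450nm over first 80 s; loss of signal versus DMSO, three replicates.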

“And” between values parts separate entries of the source, which are not always exact repeats. Identical values can stand only once. Records with an inconclusive call do not appear. The source made the active and inactive calls. The calls were made as follows, unless noted: active = hit-call score of the fitted dose curve at least 0.9, where 1 is the maximum; inconclusive = response in the unintended direction; inactive = score below 0.9.

Sequence of Luciferin 4-monooxygenase (Photinus pyralis) (P08659 whole entry, looked up): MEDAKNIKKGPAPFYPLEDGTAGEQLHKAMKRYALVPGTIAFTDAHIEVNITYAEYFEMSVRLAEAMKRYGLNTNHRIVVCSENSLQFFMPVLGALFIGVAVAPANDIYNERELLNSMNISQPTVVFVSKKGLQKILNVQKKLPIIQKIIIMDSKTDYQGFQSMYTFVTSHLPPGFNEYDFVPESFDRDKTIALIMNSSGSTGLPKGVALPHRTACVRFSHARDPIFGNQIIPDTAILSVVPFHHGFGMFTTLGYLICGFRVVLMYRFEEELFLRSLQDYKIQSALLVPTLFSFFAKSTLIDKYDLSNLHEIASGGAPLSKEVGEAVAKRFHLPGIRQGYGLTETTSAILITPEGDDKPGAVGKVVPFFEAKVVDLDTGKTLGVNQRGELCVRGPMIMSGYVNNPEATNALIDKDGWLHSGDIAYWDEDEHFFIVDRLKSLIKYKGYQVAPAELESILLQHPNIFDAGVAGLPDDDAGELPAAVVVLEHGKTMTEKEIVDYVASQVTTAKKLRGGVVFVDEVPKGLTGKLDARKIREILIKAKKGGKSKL
Sequence of zebrafish Estrogen Receptor (ESR1), esr1 (gene 259252) (P57717 whole entry, looked up, the tested form may be a part): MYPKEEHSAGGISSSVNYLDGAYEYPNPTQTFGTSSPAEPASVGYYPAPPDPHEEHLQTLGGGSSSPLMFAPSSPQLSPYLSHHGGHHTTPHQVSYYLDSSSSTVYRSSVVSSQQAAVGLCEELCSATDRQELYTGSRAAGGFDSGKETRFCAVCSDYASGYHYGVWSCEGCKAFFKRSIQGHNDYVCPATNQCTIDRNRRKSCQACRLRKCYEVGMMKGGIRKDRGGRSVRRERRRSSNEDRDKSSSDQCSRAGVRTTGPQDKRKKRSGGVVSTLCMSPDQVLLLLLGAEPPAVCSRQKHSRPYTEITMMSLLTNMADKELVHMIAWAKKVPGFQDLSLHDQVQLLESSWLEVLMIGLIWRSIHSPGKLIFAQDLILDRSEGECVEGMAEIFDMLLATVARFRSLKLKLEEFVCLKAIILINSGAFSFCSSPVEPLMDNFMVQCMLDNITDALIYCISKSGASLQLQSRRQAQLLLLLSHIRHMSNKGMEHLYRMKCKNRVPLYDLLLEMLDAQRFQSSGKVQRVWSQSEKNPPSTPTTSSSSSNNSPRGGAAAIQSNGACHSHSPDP

With `CC(C)(C)c1cc(C(C)(C)C)c(O)c(C(C)(C)C)c1`, the outcome in [1], in experiment [3] and in experiment [4] was inactive. Further, in [2], the AC50 is 7.36 µM (active).
`CC#C[C@]1(O)CC[C@H]2[C@@H]3CCC4=CC(=O)CCC4=C3[C@@H](c3ccc(N(C)C)cc3)C[C@@]21C`: the AC50 is 14.5 µM (active) in [2], 13.4 µM (active) in experiment [5], 27.9 µM (active) in [3] and 28.1 µM (active) in [6]. In addition, the result in experiment [4] was inactive.
On to `C[C@@H]1C[C@H]2[C@@H]3CCC4=CC(=O)C=C[C@]4(C)[C@@]3(F)[C@@H](O)C[C@]2(C)[C@@]1(O)C(=O)COP(=O)(O)O`, for which the compound was classed as inactive in experiment [2], in experiment [7], in experiment [8], in [5] and in experiment [3].
For the compound `Cc1cc(CCN2CCN(c3nsc4ccccc34)CC2)cc2c1NC(=O)CC2(C)C`, the AC50 is 1.64 µM (active) in [2]; 8.41 µM (active) in experiment [7]; 7.94 µM (active) in experiment [8]; 11.1 µM (active) in experiment [5]; 3.78 µM (active) in experiment [3]; 9.03 µM (active) in experiment [6].
As to `O=[N+]([O-])c1ccc(O)cc1`, the AC50 in experiment [2] is 64.4 µM (active) and 59 µM (active). Also, the outcome in experiment [5], in [3] and in experiment [6] was inactive.
For the compound `O=C(OCCOCCOC(=O)c1ccccc1)c1ccccc1`, the compound was classed as inactive in [1], in [7], in experiment [8], in [3] and in [6]. Also, the AC50 in experiment [2] is 1.74 µM (active).
On to `c1ccc2cc3c(ccc4ccccc43)cc2c1`, for which the AC50 was 20.4 µM (active) in experiment [2] and 17.3 µM (active) in experiment [4]. Besides, the compound was called inactive in [5] and in [3].
With `CC(C)(C)c1ccc(O)c(C(C)(C)C)c1`, the AC50 in [2] is 7.38 µM (active); in experiment [3], 0.00448 µM (active); in [6], 17.4 µM (active). For the same compound, in experiment [4], the call was inactive.
For the compound `CCCOC(=O)c1ccc(O)cc1`, the AC50 is 14.9 µM (active) in experiment [2] and 43.3 µM (active) in experiment [3]. Moreover, the compound was called inactive in [5] and in experiment [6].
For `CCC(C)(C)C1CCC(O)CC1` (configuration not stated), the result in [2], in [3], in [9], in [10], in experiment [12] and in experiment [6] was inactive. Besides, the AC50 in [11] is 10 µM (active).
Consider `Oc1cc2ccccc2c2ccccc12`, for which the AC50 in experiment [2] is 4.98 µM (active); in experiment [3] it was 31.4 µM (active); in experiment [4], 30.1 µM (active); in [6] it was 18.1 µM (active).
On to `CCc1nn(C2CCCCC2)c2cc(C3(C#N)CCC(C(=O)O)CC3)ccc12` (configuration not stated), for which the AC50 in experiment [2] was 0.263 µM (active); in experiment [3], 0.421 µM (active). Further, the result in experiment [5] was inactive.
On to `O=C(O)c1ccccc1C(c1ccc(O)cc1)c1ccc(O)cc1`, for which the compound was called inactive in experiment [2], in experiment [5], in experiment [3] and in [6]. Also, the half-maximal activity concentration (AC50) in [13] is 118 µM (active); in experiment [4] it was 15.3 µM (active).

For orientation: AC50 means the midpoint of the concentration-response curve, whichever way the signal moves.

The values above are taken from PubChem BioAssay (EPA / NIEHS).
